Screening data as filed in PubChem.
A selection follows.
aSyn 5UTR act: Activators working through SNCA 5'UTR binding (MLPCN); actives 7.1% (n = 300,000); alpha-synuclein 5'UTR reporter, activators screen; AID 1814; activity score, % (tested at 7.5 µM), hits read low; in the data active = activity score below about -60%
Of the large screens only hits and unclear results are named; the others gave an inactive call.

Clc1cccc(Nc2nc(-c3ccncc3)cs2)c1	aSyn 5UTR act -159.3
Cc1ccccc1OCC(O)Cn1c(=N)n(Cc2ccccc2)c2ccccc21 (configuration not stated)	none
Cc1c(O)c(=O)ccn1Cc1ccccc1	none
O=C(NCC1CCCO1)c1ccc(-c2ccccc2Cl)o1 (configuration not stated)	aSyn 5UTR act -115.3
O=C(O)c1cccc(NC2=C(Cl)C(=O)c3ccccc3C2=O)c1	aSyn 5UTR act -191
Cn1nnnc1SCc1ccc(C(=O)Nc2ccccc2F)cc1	aSyn 5UTR act -86
COc1cc2nc(Nc3cccc(F)c3)nc(N)c2cc1OC	aSyn 5UTR act -93
O=C(Cc1ccccc1[N+](=O)[O-])NCc1ccc(Cl)cc1	aSyn 5UTR act -93.9
CCCOc1ncnc2c1[nH]c1ccccc12	aSyn 5UTR act -142.3
O=C(O)c1ccc(N/N=C/c2cccc(C(F)(F)F)c2)cc1	aSyn 5UTR act -99
CCSc1nnc(NC(=O)/C=C/c2ccco2)s1	aSyn 5UTR act -320
COc1cccc(/C=N/n2cnc3cc(C)c(C)cc32)c1OC	aSyn 5UTR act -97
C/C(=N/NC(=O)c1ccc2c(c1)OCO2)c1cccc([N+](=O)[O-])c1	aSyn 5UTR act -133.0
COc1ccc(/C=C/C(=O)c2ccccc2)c(OC)c1	aSyn 5UTR act -207.2
O=C(Nc1nc(-c2cc(F)ccc2F)cs1)c1ccccn1	aSyn 5UTR act -115
CCCC1=[N+](CC(=O)c2ccccc2)CCn2cccc21	aSyn 5UTR act -71.7
Cc1nc(-c2ccc(NC(=O)c3ccc(Br)o3)cc2)cs1	aSyn 5UTR act -175
CN1CCN(C2Cc3cc(Cl)ccc3Sc3cc(F)ccc32)CC1 (configuration not stated)	none
O=C(/C=C/c1ccco1)Nc1ccccc1C(=O)O	aSyn 5UTR act -117
NC(=O)N/N=C/c1sc(N2CCCCC2)nc1-c1cccs1	aSyn 5UTR act -66.6
O=[N+]([O-])c1cc(/C=N/N/C(=N/c2ccccn2)c2ccccn2)ccc1O	aSyn 5UTR act -90.9
Brc1ccccc1-n1nnc(-c2nccs2)n1	aSyn 5UTR act -97
Cc1ccc(-c2nc3ccsc3c(=O)[nH]2)cc1	aSyn 5UTR act -137.4
CNc1nc(-c2ccc3c(c2)CCN3C(=O)CC(C)(C)C)c(C)s1	aSyn 5UTR act -118
Cc1cc2nc(C3CCN(Cc4nnnn4Cc4ccccc4)CC3)[nH]c2cc1C	none
NC(=O)c1c(/N=C/c2cccnc2)sc2c1CCCC2	aSyn 5UTR act -102
CC(/C=N/NC(=O)c1sc(N)nc1C)=C\c1ccccc1	aSyn 5UTR act -116
Cc1c(C(=O)NC2=NCCS2)oc2ccccc12	aSyn 5UTR act -62
O=C(Nc1ccc2c(c1)OCCO2)c1cc(F)c(F)cc1Cl	aSyn 5UTR act -195
CCOC(=O)Nc1ccc(Oc2ccccc2)cc1	aSyn 5UTR act -96.1
Cc1ccc(/C=N/NC(=S)N2CCOCC2)cc1	aSyn 5UTR act -85
C/C(=N/Nc1ccccc1[N+](=O)[O-])c1ccc(C)c([N+](=O)[O-])c1	aSyn 5UTR act -166
Cc1ccc(-c2csc(NC(=O)C[n+]3cc(-c4ccccc4)n4c3CCC4)n2)cc1	aSyn 5UTR act -117
NC(=O)c1ccsc1NC(=O)c1ccc(S(=O)(=O)N2CCCCC2)cc1	aSyn 5UTR act -96.0
CC(C)(C)C(=O)Nc1sc(-c2ccccc2)cc1C(=O)O	aSyn 5UTR act -87
COc1ccc2c(c1)[nH]c1c(=O)n(CCC3=CCCCC3)cnc12	aSyn 5UTR act -99.3
OCCN(/C=N/c1nc(-c2ccc(Br)cc2)cs1)CCO	aSyn 5UTR act -93
CNC(=S)Nc1cccc(C(=O)OC)c1	aSyn 5UTR act -91
O=C(c1ccc(COc2ccccc2[N+](=O)[O-])o1)N1CCCCCC1	aSyn 5UTR act -79.6
OCCNc1c2ccccc2nc2ccccc12	aSyn 5UTR act -167
O=[N+]([O-])c1ccccc1/C=N/N1CCN(Cc2ccccc2)CC1	aSyn 5UTR act -100.9
C=CCSc1n[nH]c(-c2ccc(OC)cc2)n1	aSyn 5UTR act -165
O=C(Nc1ccc(F)cc1F)c1ccc2ncsc2c1	aSyn 5UTR act -120
Cc1cccc2cc3c(N)c(C#N)sc3nc12	none
COc1ccc(-c2nnn(Cc3ccccc3)n2)cc1	aSyn 5UTR act -167.5
CC(C)(C)c1csc(N/N=C/c2ccc(O)cc2)n1	aSyn 5UTR act -164.7
Cc1c(Cl)ccc2c(C(=O)NC(C)c3ccncc3)cc(-c3ccncc3)nc12 (configuration not stated)	aSyn 5UTR act -67
CCCc1ccc(C(=O)NNc2ccccc2F)cc1	aSyn 5UTR act -110
Clc1ccccc1-c1nc(-c2ccncc2)no1	aSyn 5UTR act -112.0
CCOC(=O)N/C(N)=N/c1nc2ccccc2s1	aSyn 5UTR act -115.6
O=C(N/N=C/c1sc(N2CCOCC2)nc1-c1ccccc1)c1cccc(S(=O)(=O)N2CCOCC2)c1	none
CCOC(=O)c1sc(NC(=O)Nc2cccc(Cl)c2)cc1C	aSyn 5UTR act -110
Cc1ccc(OCc2ccc(C(=O)Nc3nccs3)o2)cc1	aSyn 5UTR act -88
CC(=O)C1C(=O)c2c(cccc2[N+](=O)[O-])C1=Nc1ccccc1C (configuration not stated)	aSyn 5UTR act -73.1
O=C(Nc1nnc(SCc2ccccc2F)s1)C1=COCCO1	aSyn 5UTR act -117.2
Cc1ccccc1C(=O)N/N=C/c1cccc2ccccc12	aSyn 5UTR act -71.9
O=C(NC(=S)Nc1ccccc1O)c1ccccc1Cl	aSyn 5UTR act -126.9
CCN(CC(=O)Nc1ccc2c(c1)OCCO2)C(=O)/C=C/c1ccc(F)cc1	aSyn 5UTR act -70.2
C/C(=N\Nc1cc(N2CCOCC2)ncn1)c1cccc([N+](=O)[O-])c1	aSyn 5UTR act -81.4
